Most compounds without a hit are left out; they make up all but 7.4% or so of the library.
FXIa mix inh – FXIa protease inhibitors in compound pools, primary screen, biochemical, 10-compound mixtures; Coagulation factor XI (Homo sapiens), P03951; purified FXIa, fluorogenic substrate, pooled mixtures; inhibition, % at 5 µM; 62,000 compounds, 0.19% hits;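 note: each value is inhibition by a whole ten-compound pool holding the compound; 0% = enzyme with no mixture and 100% = wells lacking enzyme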
M1 ag – M1 muscarinic receptor agonists, primary screen, CHO-M1 cells, Fluo-4 calcium, agonist mode. Fluo-4 calcium fluorescence; active compounds read high. B-score at 10 µM. 64,000 compounds, 3% hits;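 active = fluorescence rise, raw or as B-score row- and column-corrected plate score, outside the 99.7% band of its plate's samples, either direction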
D1 mod – D1 CRE-luciferase signal change, two-sided – cell-based, HEK293 D1, dopamine EC30, D1 allosteric modulator project, primary screen; 58,000 compounds, 5.9% hits; dopamine EC30 potentiation; actives deviate in either direction; B-score at 10 µM; D(1A) dopamine receptor (Homo sapiens), P21728; AID 641, 2007;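 active = luminescence count or its row- and column-corrected plate score outside the 99.7% band of the plate's sample wells, on either side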
M1 antag – antagonists of rat M1 muscarinic receptor; CHO-M1 cells, Fluo-4 calcium, ACh EC80 antagonist mode; active compounds read low; B-score at 10 µM; 64,000 compounds, 3.4% hits; AID 628, 2007;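 active = calcium fluorescence response, raw or row-and-column corrected B-score, differing from the plate sample mean either way at a set confidence level, mostly lower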
DAT uptake mod – changed hDAT dopamine uptake under cocaine IC80, either direction, primary screen, cocaine antagonist project, cell-based, LLC-PK1 hDAT, [14C]-dopamine uptake, MLSMR | LLC-PK1 hDAT cells, [14C]-dopamine uptake with cocaine IC80; actives deviate in either direction | B-score at 10 µM | 110,000 compounds, 1.3% hits | AID 449768, 2010;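 active = Z score or B-score, a plate-position-corrected score, falls beyond the plate's 99.7% confidence bounds, in either direction; inactive = both scores lie inside the 99.7% bounds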;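 note: scored against the spread of the other compound wells on the same plate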
Target sequence (Q01959 whole entry, looked up): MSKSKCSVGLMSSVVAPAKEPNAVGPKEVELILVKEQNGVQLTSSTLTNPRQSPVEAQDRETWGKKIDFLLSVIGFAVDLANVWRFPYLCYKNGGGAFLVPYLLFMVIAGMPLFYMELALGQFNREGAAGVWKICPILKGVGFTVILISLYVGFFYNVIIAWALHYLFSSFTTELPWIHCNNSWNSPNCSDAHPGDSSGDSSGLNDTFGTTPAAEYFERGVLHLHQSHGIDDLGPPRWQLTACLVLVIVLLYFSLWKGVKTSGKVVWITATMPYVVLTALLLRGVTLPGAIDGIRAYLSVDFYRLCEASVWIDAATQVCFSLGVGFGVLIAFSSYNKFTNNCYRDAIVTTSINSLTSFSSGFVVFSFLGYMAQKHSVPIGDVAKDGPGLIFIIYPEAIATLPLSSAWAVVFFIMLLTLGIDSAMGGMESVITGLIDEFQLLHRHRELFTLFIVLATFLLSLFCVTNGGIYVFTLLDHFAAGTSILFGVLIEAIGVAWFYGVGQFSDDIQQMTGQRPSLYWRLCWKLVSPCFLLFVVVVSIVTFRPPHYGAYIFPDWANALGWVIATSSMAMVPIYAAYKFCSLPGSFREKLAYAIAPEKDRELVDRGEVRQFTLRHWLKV
FXIIa inh mix – human factor XIIa inhibitors, primary screen, biochemical, pooled compound mixtures, fluorogenic substrate; inhibition, % at 5 µM; purified FXIIa; AID 684, 2007; Coagulation factor XII (Homo sapiens), P00748; 62,000 compounds, 0.2% hits;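 note: 0% = enzyme without compound and 100% = no enzyme blank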
M1 ag confirm – rat M1 muscarinic receptor agonists, confirmation, CHO-M1 cells, Fluo-4 calcium, duplicate retest. fluorescence change (max-min) at 10 µM. AID 1488, 2009. 1,700 compounds, 19% hits. shares compounds with M1 ag. Fluo-4 calcium fluorescence, agonist mode; actives lie on both sides;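 active = fluorescence change differs from the solvent-only DMSO control mean at a set confidence level in both duplicate runs; inconclusive = differs from solvent-only control mean in just one of two runs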;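 note: an EC20 dose of acetylcholine follows compound addition during the same imaging run; raw fluorescence intensity difference in instrument units with no normalization to controls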
M4 agonist ctr – agonist activity at rat M4 receptor, confirmation, counter-screen for M1 allosteric modulator project, cell-based, agonist mode | AID 1741, 2009 | shares compounds with M1 ag | 1,700 compounds, 9% hits | CHO M4/Gqi5 cells, Fluo-4 calcium fluorescence; actives lie on both sides | fluorescence change (max-min) at 10 µM;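 active = fluorescence change differing from the plate's solvent-only control wells at 99.7% confidence in both duplicates, whether higher or lower; inconclusive = differs from solvent controls in only one of two duplicates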
Active calls of the source: *; ? = inconclusive; / = not tested or not shown. Cut-off read from the data, not from the text of the source, unless noted: active = inhibition above about 20% (passing the limit was not always enough); inactive = the rest.

SMILES | FXIa mix inh | M1 ag | D1 mod | M1 antag | DAT uptake mod | FXIIa inh mix | M1 ag confirm | M4 agonist ctr
N=c1c(S(=O)(=O)c2ccccc2)cc2c(=O)n3ccccc3nc2n1CCN1CCOCC1 | -10 | -0.13 | -0.076 | 0.52 | / | 4 | / | /
Cc1ccc2c(c1)CCCN2C(=O)c1ccco1 | / | / | / | / | -0.52 | / | / | /
c1ccc(Cc2nnc(N3CCOCC3)c3ccccc23)cc1 | / | / | / | / | 0.99 | / | / | /
Cc1ccc2[nH]c3c(c2c1)CN(C(=O)CN1CC(C)OC(C)C1)CC3 (stereo not given) | / | 8.4* | / | -0.019 | -0.066 | / | 31 | 17
Cc1cc(C(=O)NCCCN2CCN(C3CCCCC3)CC2)n(-c2ccccc2)n1 | -2 | 32* | 0.065 | -0.55 | -0.98 | 3 | 13 | ?
Cc1ccc(CCNC(=O)C2CCCN(S(=O)(=O)c3cccs3)C2)cc1 (stereo not given) | / | / | / | / | -0.39 | / | / | /
Cc1noc(C)c1CSc1nnc2ccccn12 | / | / | / | / | -1.3 | / | / | /
CC(=O)c1sc(NC(=O)C=C(C)C)nc1C | 1 | -2.2* | 0.12 | -0.17 | 0.17 | 2 | -25* | -58
CC1(C)Cc2c(C#N)c(SCCOc3ccccc3)nc(N3CCOCC3)c2CO1 | / | 4.1* | / | -0.33 | -0.76 | / | -9.7 | ?
O=C(O)CN1CCOCCOCCN(CC(=O)O)CCOCCOCC1 | -4 | 0.43 | 0.34 | -0.4 | / | -2 | / | /
O=S(=O)(NCc1ccncc1)c1ccc(Br)s1 | 1 | 3.7* | -1 | -1.8 | -0.64 | 0 | 6.2 | -23
CCCCn1c(NC(=O)c2ccccc2Cl)c(C#N)c2nc3ccccc3nc21 | -7 | 20* | -0.74 | -1.6 | 0.27 | -12 | 59* | 46
Nc1nc(-c2ccc(Br)cc2)cc(C(F)(F)F)n1 | / | / | / | / | -0.25 | / | / | /
Cc1cccc(-c2nc(CSCC(=O)N3CCN(c4ccccn4)CC3)c(C)o2)c1 | / | 3.8* | -1.3 | -3.7* | 0.37 | / | -10 | ?
Cc1ccc(NC(=O)Cn2nc(C(F)(F)F)c3c2CCC3)cc1 | / | / | / | / | -0.016 | / | / | /
Cc1cc(SCC(=O)OCC(=O)N2CCN(C(=O)c3ccco3)CC2)c(C)cc1Br | -7 | 4.1* | 0.0039 | 0.11 | -1 | 17 | -5.5 | -11
CC(C)C(c1nnnn1Cc1ccccc1)N(Cc1ccco1)Cc1cccs1 (stereo not given) | 10 | 13* | 0.87 | -1.2 | 0.14 | 0 | -11 | -14
CCCCn1c(=NC(=O)c2ccc3c(c2)OCO3)c(C#N)cc2c(=O)n3cccc(C)c3nc21 | -3 | 13* | 2 | -0.87 | -0.44 | 3 | ? | -44
S=C(NCc1ccc2[nH]c3c(c2c1)CCCC3)Nc1ccccc1Cl | / | / | / | / | -0.025 | / | / | /
C=CCN(c1ccccc1)S(=O)(=O)c1ccc2c(c1)oc(=O)n2C | 3 | -2 | -0.3 | -1.9 | 0.036 | 4 | / | /
CNCCCOc1ccc(C)cc1Br | / | / | / | / | 0.13 | / | / | /
Cc1ccc(S(=O)(=O)N2CCN(C(=O)c3cc(=O)[nH]c4ccccc34)CC2)c(C)c1 | 16 | 4.7* | 1.8 | -0.01 | 0.011 | 7 | -28 | -50
Cc1cc(-c2ccccc2)c2c3c(cn2n1)c(=O)n(C)c(=O)n3C | 12 | -0.43 | 3.9 | 1.4 | 0.16 | -16 | / | /
COC(=O)c1ccccc1NC(=O)COC(=O)c1ccc(C)c(NC(=O)c2ccco2)c1 | 0 | 5.3* | 0.039 | -0.82 | 0.93 | 3 | -12 | ?
COc1cccc(OC)c1C(=O)Nc1cc(Cl)ccc1N1CCOCC1 | 7 | 0.079 | -0.017 | 0.047 | 0.31 | -23 | / | /
SMILES | FXIa mix inh | M1 ag | D1 mod | M1 antag | DAT uptake mod | FXIIa inh mix | M1 ag confirm | M4 agonist ctr
COc1ccc(-n2nc(C(=O)NCC(=O)NCc3ccco3)c3ccccc3c2=O)cc1 | -5 | 1.7 | 0.55 | -0.23 | 0.89 | 11 | / | /
CN(C)C(=O)N1CCC(C(=O)NCc2ccc3c(c2)OCO3)CC1 | / | / | / | / | 0.015 | / | / | /
C=CCOC(=O)C1=C(C)OC(N)=C(C#N)C1c1c(C)nn(-c2ccccc2)c1Cl (stereo not given) | 4 | 5.3* | -0.31 | -0.093 | 0.51 | -1 | ? | -45
CC(=O)OC1=C(C#N)Cn2ccc3cccc1c32 | 11 | 9* | -0.26 | 0.58 | -0.15 | -6 | 39 | 21
COC(=O)CSc1nnc(-c2ccncc2)n1N | 2 | 4.5* | 0.028 | 1.9 | -0.81 | 1 | ? | -46
COCc1cc(C)nc2sc(C(=O)OC)c(N)c12 | 9 | 4.4* | 3 | 0.031 | -0.12 | -5 | -5.9 | -40
O=C(Nc1nc(-c2ccccc2)cs1)C1CCCN(S(=O)(=O)c2ccccc2)C1 (stereo not given) | 1 | 4.5* | 0.47 | -0.91 | 1.7 | 2 | ? | -34
CCN(CC)c1nc2ccccc2nc1C(C#N)C(=O)NCCc1ccccc1 (stereo not given) | -1 | 219* | 0.019 | -1 | -0.5 | 5 | 2068* | 1724*
Cc1occc1C(=O)NNC(=O)Cc1ccccc1 | / | / | / | / | -0.26 | / | / | /
CCN(CCNC(=O)C1CCN(S(=O)(=O)CC)CC1)c1ccccc1 | 5 | 0.14 | 0.081 | -0.021 | -0.012 | 7 | / | /
COc1ccc(OC)c(C2C(C(C)=O)=C(O)C(=O)N2Cc2cccnc2)c1 (stereo not given) | 9 | -2.4 | -0.31 | -0.82 | -0.39 | -16 | / | /
Cc1cc(-n2c(C)cc(C(=O)COc3ccc4ccc(=O)oc4c3)c2C)no1 | 1 | 6.2* | -1 | -0.25 | 0.039 | 11 | ? | -40
CCOc1ccc(C(CCc2ccccc2)NC(=O)c2ccccc2)cc1OCC (stereo not given) | / | / | / | / | 0.35 | / | / | /
Cc1ccccc1S(=O)(=O)Cc1ccc(C(=O)N2CCN(c3ccc(F)cc3)CC2)o1 | -5 | 3.2* | 0.61 | -0.86 | 1.4 | 15 | -9.4 | -54

Compound activity (PubChem)
